Here are results for four compounds from PubChem BioAssay (EPA / NIEHS).

SMILES strings stand for the structures. Calls of active or inactive are those of the source. How the source made its calls: active means hit-call score of the fitted dose curve at least 0.9, where 1 is the maximum; inactive means score below 0.9.

Read-out in experiment [1]: TIMP metallopeptidase inhibitor 1 (TIMP1), TIMP1 (gene 7076)
As to the kind of experiment: BSK_hDFCGF_TIMP1: BioMAP Diversity Plus: hDFCGF Assay for TIMP metallopeptidase inhibitor 1 (TIMP1) Biomarker Activity (AID 2283062). The following applies: primary human foreskin fibroblasts; actives raise or lower the signal. The essentials:
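Human foreskin fibroblast primary cultures dosed for 24 h; secreted/surface TIMP-1 quantified by ELISA. Bidirectional curve fitting against DMSO baseline; cytotoxicity tracked in parallel cultures by SRB total-protein staining.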

Read-out in experiment [2]: Monokine induced gamma interferon (MIG), CXCL9 (gene 4283)
As to the kind of experiment: BSK_hDFCGF_MIG: BioMAP Diversity Plus: hDFCGF Assay for Monokine induced gamma interferon (MIG) Biomarker Activity (AID 2283063). The following applies: primary human foreskin fibroblasts; actives raise or lower the signal. The method, boiled down:
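MIG/CXCL9 measured by ELISA 24 h after dosing primary human skin fibroblasts. Activity fitted in both directions against DMSO controls. Cytotoxicity was checked in parallel cultures by SRB staining read at 560 nm.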

Read-out in experiment [3]: Vascular cell adhesion molecule 1 (VCAM1), VCAM1 (gene 7412)
As to the kind of experiment: BSK_hDFCGF_VCAM1: BioMAP Diversity Plus: hDFCGF Assay for Vascular cell adhesion molecule 1 (VCAM1) Biomarker Activity (AID 2283065). The following applies: primary human foreskin fibroblasts; actives raise or lower the signal. The essentials: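 Human foreskin fibroblast primary cells dosed with chemical, VCAM-1 measured by ELISA at 24 h. Bidirectional curve fitting relative to DMSO as negative control/baseline.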

Read-out in experiment [4]: Plasminogen activator inhibitor-1 (PAI1), SERPINE1 (gene 5054)
As to the kind of experiment: BSK_hDFCGF_PAI1: BioMAP Diversity Plus: hDFCGF Assay for Plasminogen activator inhibitor-1 (PAI1) Biomarker Activity (AID 2283066). The following applies: primary human foreskin fibroblasts; actives raise or lower the signal. The essentials:
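Human foreskin fibroblast primary cells, 24 h chemical exposure; PAI-1 measured by ELISA. Bidirectional fitting relative to DMSO; parallel cultures stained with SRB for total protein to flag overt cytotoxicity.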

Read-out in experiment [5]: Intercellular Adhesion Molecule 1 (ICAM1), ICAM1 (gene 3383)
As to the kind of experiment: BSK_KF3CT_ICAM1: BioMAP Diversity Plus: KF3CT Assay for Intercellular Adhesion Molecule 1 (ICAM1) Biomarker Activity (AID 2283067). The following applies: primary human keratinocytes with fibroblasts; actives raise or lower the signal. The method, boiled down: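 Human keratinocyte–foreskin fibroblast co-culture was treated for 24 h. Cell-surface ICAM-1 was quantified by ELISA, fitted bidirectionally relative to DMSO. Cytotoxicity was checked in parallel cultures by SRB total-protein staining.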

Read-out in experiment [6]: Interferon-gamma inducible Protein 10 (IP10), CXCL10 (gene 3627)
As to the kind of experiment: BSK_KF3CT_IP10: BioMAP Diversity Plus: KF3CT Assay for Interferon-gamma inducible Protein 10 (IP10) Biomarker Activity (AID 2283068). The following applies: primary human keratinocytes with fibroblasts; actives raise or lower the signal. The essentials:
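Human keratinocyte plus foreskin fibroblast primary co-culture exposed to test chemical for 24 h; IP-10 measured by ELISA. Concentration-response fitted bidirectionally against DMSO control as baseline.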

Experiment [7] in a line: BSK_KF3CT_SRB: Viability Assessment in the BioMAP Diversity Plus: KF3CT Assay (AID 2283069).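 Further: total protein by sulforhodamine B staining as a cytotoxicity measure; fitted for both signal gain and loss against DMSO baseline.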 The following applies: primary human keratinocytes with fibroblasts. The essentials: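 Keratinocytes co-cultured with foreskin fibroblasts (human primary); chemical added, 24 h; fix 10% TCA, stain 0.1% SRB, A560. Bidirectional fit vs DMSO.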
Read-out in experiment [8]: Interleukin-1 alpha (IL1a), IL1A (gene 3552)
As to the kind of experiment: BSK_KF3CT_IL1a: BioMAP Diversity Plus: KF3CT Assay for Interleukin-1 alpha (IL1a) Biomarker Activity (AID 2283070). The following applies: primary human keratinocytes with fibroblasts; actives raise or lower the signal. The essentials: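 Chemicals were dosed onto co-cultured human keratinocytes and foreskin fibroblasts, IL-1a was quantified by ELISA at 24 h, and activity was fitted in both directions relative to DMSO controls.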

Read-out in experiment [9]: TIMP metallopeptidase inhibitor 2 (TIMP2), TIMP2 (gene 7077)
As to the kind of experiment: BSK_KF3CT_TIMP2: BioMAP Diversity Plus: KF3CT Assay for TIMP metallopeptidase inhibitor 2 (TIMP2) Biomarker Activity (AID 2283071). The following applies: primary human keratinocytes with fibroblasts; actives raise or lower the signal. The method, boiled down:
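Co-culture of human primary keratinocytes and foreskin fibroblasts, measured 24 h after chemical dosing. TIMP-2 quantified by ELISA and fitted in both directions relative to DMSO. Cytotoxicity checked in parallel cultures by SRB total-protein staining.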

Read-out in experiment [10]: Transforming growth factor beta 1 (TGFb1), TGFB1 (gene 7040)
As to the kind of experiment: BSK_KF3CT_TGFb1: BioMAP Diversity Plus: KF3CT Assay for Transforming growth factor beta 1 (TGFb1) Biomarker Activity (AID 2283072). The following applies: primary human keratinocytes with fibroblasts; actives raise or lower the signal. The essentials:
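Human keratinocyte/foreskin fibroblast co-culture; TGF-b1 measured by ELISA 24 h after dosing, fitted bidirectionally versus DMSO. Cytotoxicity checked in parallel cultures by total protein (SRB staining, 560 nm).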

Read-out in experiment [11]: C-C motif chemokine 2 (Homo sapiens) (UniProt P13500)
As to the kind of experiment: BSK_KF3CT_MCP1: BioMAP Diversity Plus: KF3CT Assay for Monocyte Chemoattractant Protein 1 (MCP1/CCL2) Biomarker Activity (AID 2283073). The following applies: primary human keratinocytes with fibroblasts; actives raise or lower the signal. The method, boiled down:
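Human keratinocyte–foreskin fibroblast co-culture; MCP-1 measured by ELISA 24 h after dosing. Bidirectional fit vs DMSO; cytotoxicity tracked by SRB total protein in parallel cultures.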

Read-out in experiment [12]: Matrix Metallopeptidase 9 (MMP9), MMP9 (gene 4318)
As to the kind of experiment: BSK_KF3CT_MMP9: BioMAP Diversity Plus: KF3CT Assay for Matrix Metallopeptidase 9 (MMP9) Biomarker Activity (AID 2283074).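 On AC50: MMP9 protein level quantified by ELISA in the co-culture.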 The following applies: primary human keratinocytes with fibroblasts; actives raise or lower the signal. The essentials:
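Human keratinocyte/foreskin fibroblast co-culture; compound added; 24 h; MMP-9 by ELISA; bidirectional fit vs DMSO baseline.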

Read-out in experiment [13]: urokinase plasminogen activator (uPA), PLAU (gene 5328)
As to the kind of experiment: BSK_KF3CT_uPA: BioMAP Diversity Plus: KF3CT Assay for urokinase plasminogen activator (uPA) Biomarker Activity (AID 2283075). The following applies: primary human keratinocytes with fibroblasts; actives raise or lower the signal. The method, boiled down:
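ELISA readout of uPA, analyzed for signal gain or loss relative to DMSO, from a human primary keratinocyte–foreskin fibroblast co-culture measured 24 h after chemical treatment.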

Read-out in experiment [14]: CD40, CD40 (gene 958)
As to the kind of experiment: BSK_LPS_CD40: BioMAP Diversity Plus: LPS Assay for CD40 Biomarker Activity (AID 2283076). The following applies: primary human HUVEC with PBMC; actives raise or lower the signal. The essentials:
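HUVEC plus PBMC co-culture stimulated with LPS; CD40 quantified by ELISA 24 h after compound dosing. Fitting was bidirectional relative to DMSO. SRB staining of parallel cultures flagged overt cytotoxicity.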

Read-out in experiment [15]: E-selectin (Homo sapiens) (UniProt P16581)
As to the kind of experiment: BSK_LPS_Eselectin: BioMAP Diversity Plus: LPS Assay for Eselectin Biomarker Activity (AID 2283077). The following applies: primary human HUVEC with PBMC; actives raise or lower the signal. The essentials: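 Human umbilical vein endothelial cells co-cultured with PBMC under LPS stimulation; cell-surface E-selectin measured by ELISA 24 h after dosing. Change in either direction versus DMSO, with SRB total-protein staining in parallel cultures for cytotoxicity.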

Read-out in experiment [16]: Interleukin-8 (IL8), CXCL8 (gene 3576)
As to the kind of experiment: BSK_LPS_IL8: BioMAP Diversity Plus: LPS Assay for Interleukin-8 (IL8) Biomarker Activity (AID 2283078). The following applies: primary human HUVEC with PBMC; actives raise or lower the signal. The essentials:
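Human umbilical vein endothelial cells co-cultured with PBMC, LPS-stimulated, exposed to compound for 24 h. IL-8 quantified by ELISA; fitted in both directions against DMSO, with SRB total-protein staining of parallel cultures for cytotoxicity.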

The nature of experiment [17]: BSK_LPS_SRB: Viability Assessment in the BioMAP Diversity Plus: LPS Assay (AID 2283079).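 Further: total protein by sulforhodamine B absorbance as a cytotoxicity measure; measured one day after compound addition; fitted in both directions against DMSO so loss or gain of signal counts.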 The following applies: primary human HUVEC with PBMC. The essentials:
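Co-culture of human umbilical vein endothelial cells and PBMC, read 24 h after dosing. Total protein by 0.1% SRB staining after 10% TCA fixation, absorbance at 560 nm; bidirectional fit against DMSO.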

Read-out in experiment [18]: Interleukin-1 alpha (IL1a), IL1A (gene 3552)
As to the kind of experiment: BSK_LPS_IL1a: BioMAP Diversity Plus: LPS Assay for Interleukin-1 alpha (IL1a) Biomarker Activity (AID 2283080). The following applies: primary human HUVEC with PBMC; actives raise or lower the signal. The method, boiled down: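 Human umbilical vein endothelial cells co-cultured with PBMC and stimulated with LPS; IL-1a measured by ELISA 24 h after dosing. Bidirectional fitting against DMSO; cytotoxicity checked by SRB staining in parallel cultures.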

Read-out in experiment [19]: Monocyte Chemoattractant Protein-1 (MCP1), CCL2 (gene 6347)
As to the kind of experiment: BSK_LPS_MCP1: BioMAP Diversity Plus: LPS Assay for Monocyte Chemoattractant Protein-1 (MCP1) Biomarker Activity (AID 2283081). The following applies: primary human HUVEC with PBMC; actives raise or lower the signal. The method, boiled down: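 Human umbilical vein endothelial cells co-cultured with PBMC, LPS-stimulated; secreted MCP-1 measured by ELISA 24 h after compound addition. Bidirectional curve fitting against DMSO baseline; SRB total-protein staining in parallel cultures for cytotoxicity.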

Read-out in experiment [20]: Matrix Metallopeptidase 1 (MMP1), MMP1 (gene 4312)
As to the kind of experiment: BSK_hDFCGF_MMP1: BioMAP Diversity Plus: hDFCGF Assay for Matrix Metallopeptidase 1 (MMP1) Biomarker Activity (AID 2283064). The following applies: primary human foreskin fibroblasts; actives raise or lower the signal. The essentials: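 hDFCGF primary fibroblasts (human foreskin); chemical added; 24 h; MMP1 by ELISA; bidirectional fit vs DMSO.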

Sequence of E-selectin (Homo sapiens) (P16581 whole entry, looked up): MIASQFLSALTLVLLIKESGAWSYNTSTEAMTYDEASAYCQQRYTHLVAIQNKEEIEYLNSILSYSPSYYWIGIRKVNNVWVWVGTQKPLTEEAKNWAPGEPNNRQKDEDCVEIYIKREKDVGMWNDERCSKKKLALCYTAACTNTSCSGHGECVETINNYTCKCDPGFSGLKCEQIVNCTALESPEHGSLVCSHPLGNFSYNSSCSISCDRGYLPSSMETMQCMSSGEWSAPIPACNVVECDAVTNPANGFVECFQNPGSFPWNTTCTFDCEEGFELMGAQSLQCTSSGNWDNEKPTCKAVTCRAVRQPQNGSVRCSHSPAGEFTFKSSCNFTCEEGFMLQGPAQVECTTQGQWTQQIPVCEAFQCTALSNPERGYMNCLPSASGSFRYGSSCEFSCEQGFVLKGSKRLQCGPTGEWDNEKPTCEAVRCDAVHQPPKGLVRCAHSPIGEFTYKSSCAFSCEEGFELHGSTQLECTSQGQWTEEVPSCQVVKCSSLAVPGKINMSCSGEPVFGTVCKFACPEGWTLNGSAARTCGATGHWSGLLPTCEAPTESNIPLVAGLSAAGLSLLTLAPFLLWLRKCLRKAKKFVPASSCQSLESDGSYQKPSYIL

As for `c1ccc(NNc2ccccc2)cc1`, the outcome in experiment [1], in [2], in experiment [3], in [4], in experiment [5] and in [6] was inactive. Moreover, the outcome in experiment [7], in experiment [8], in [9], in experiment [10], in experiment [11] and in [12] was inactive. The result in experiment [13], in experiment [14], in experiment [15], in experiment [16], in [17] and in experiment [18] was inactive. Also, the outcome in experiment [19] was inactive.

As usually defined, the AC50 is the concentration at which the activity in the assay is half-maximal. Turning to `CC(C)(O)c1cnn2c(-c3ccc(F)c(-c4c(F)cccc4C#N)c3)cnc2n1`, the result in experiment [1], in [2], in experiment [5], in [8], in experiment [11] and in experiment [14] was inactive. The result in experiment [15], in [17], in experiment [18] and in experiment [19] was inactive. Also, the AC50 in experiment [20] was 6.43 µM (active); in experiment [6], 23.2 µM (active); in experiment [7] it was 33.2 µM (active); in experiment [9], 31 µM (active); in [10] it was 36 µM (active); in experiment [12], 34.6 µM (active). The values for the AC50 in experiment [13] and in experiment [16] were 31.9 µM (active) and 3.82 µM (active), respectively.

For the compound `OCCOCCO`, the outcome in [1], in [2], in experiment [20], in experiment [5], in experiment [6] and in experiment [7] was inactive. For the same compound, the result in experiment [8], in [9], in experiment [10], in experiment [11], in experiment [12] and in [13] was inactive. Also, the outcome in experiment [14], in experiment [15], in experiment [16], in experiment [17], in experiment [18] and in [19] was inactive.

Consider `c1ccc2c(c1)-c1cccc3cccc-2c13`, for which the result in experiment [1], in experiment [2], in experiment [3], in experiment [4], in [5] and in experiment [6] was inactive. Further, the result in experiment [7], in experiment [8], in [9], in [10], in experiment [13] and in [14] was inactive. Further, the result in experiment [15], in [16], in experiment [17], in [18] and in [19] was inactive. Further, in experiment [12], the AC50 is 28.9 µM (active).
